The structures appear in SMILES notation. The campaign covered roughly 310,000 compounds. About 14,000 (4.5%) showed an effect of 50% or more. The effect is printed as a negative number. This excerpt belongs to a sample that is enriched for strong results.
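Note: peak tail current of the secondary pulse compared with the same well before compound.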

human ether-à-go-go-related gene (hERG) potassium channel, sequence (Q12809 whole entry, looked up): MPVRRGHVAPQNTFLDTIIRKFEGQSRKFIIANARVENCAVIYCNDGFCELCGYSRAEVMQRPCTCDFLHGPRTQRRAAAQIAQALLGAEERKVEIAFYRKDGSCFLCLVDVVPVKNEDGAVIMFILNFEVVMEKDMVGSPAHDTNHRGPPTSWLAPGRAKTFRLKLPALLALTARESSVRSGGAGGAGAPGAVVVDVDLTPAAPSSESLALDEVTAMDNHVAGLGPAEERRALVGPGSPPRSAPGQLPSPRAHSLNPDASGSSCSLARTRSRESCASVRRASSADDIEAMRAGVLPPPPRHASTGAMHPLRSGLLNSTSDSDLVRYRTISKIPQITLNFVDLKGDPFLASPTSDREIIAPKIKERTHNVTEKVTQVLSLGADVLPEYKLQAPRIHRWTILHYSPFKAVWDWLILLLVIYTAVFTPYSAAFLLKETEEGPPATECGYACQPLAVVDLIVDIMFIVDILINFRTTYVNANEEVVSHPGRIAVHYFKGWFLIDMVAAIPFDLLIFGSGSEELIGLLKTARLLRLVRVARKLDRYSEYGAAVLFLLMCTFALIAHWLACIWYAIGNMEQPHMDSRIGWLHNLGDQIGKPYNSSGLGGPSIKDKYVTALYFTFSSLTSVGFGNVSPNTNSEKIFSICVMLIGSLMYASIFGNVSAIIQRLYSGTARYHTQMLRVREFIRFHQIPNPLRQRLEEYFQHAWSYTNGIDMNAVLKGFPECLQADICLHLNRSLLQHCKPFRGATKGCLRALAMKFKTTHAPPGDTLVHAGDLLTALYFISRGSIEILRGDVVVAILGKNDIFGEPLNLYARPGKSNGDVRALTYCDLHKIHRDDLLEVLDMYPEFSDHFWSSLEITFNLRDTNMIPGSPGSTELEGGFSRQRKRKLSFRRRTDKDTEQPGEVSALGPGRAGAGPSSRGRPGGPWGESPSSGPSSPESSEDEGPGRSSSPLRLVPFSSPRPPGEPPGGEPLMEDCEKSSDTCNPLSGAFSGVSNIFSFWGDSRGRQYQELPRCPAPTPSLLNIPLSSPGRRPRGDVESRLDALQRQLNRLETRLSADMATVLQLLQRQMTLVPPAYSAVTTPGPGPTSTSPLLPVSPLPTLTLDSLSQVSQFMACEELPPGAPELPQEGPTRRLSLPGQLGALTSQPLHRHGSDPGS

This test addresses human ether-à-go-go-related gene (hERG) potassium channel (human, UniProt Q12809). In words: primary screen, population patch clamp on CHO cells stably expressing hERG; higher = less effect of the substance. The method, then:
Briefly, Chinese hamster ovary (CHO) cells stably expressing the hERG channel were dislodged from tissue culture flasks and dispensed into PPC plates. […] During the recording, background leak currents were estimated by a 100 ms step to -80 mV from an initial holding potential of -70 mV and subtracted from the subsequent current measurement. The campaign was conducted in two phases using slight differences in recording protocol. In the first phase, the initial voltage pulse used a 100 ms step to -30 mV from a holding potential of -70 mV, a 2 s conditioning step to +25 mV, and a 2 s test step to -30 mV. During the second phase of the screen, the potential during the conditioning step was raised to +45 mV. In both phases of the campaign, a secondary voltage pulse was applied using the same parameters as the second phase initial pulse. The initial and secondary pulses were applied in the absence of compound, and upon application of 1 μM and 10 μM test concentrations. […]
For `Br.C1=C(c2ccco2)N2CCN=C2S1`, the “hERG current change (%, negative = inhibition) at 10uM” value came to 1.91%.

Turning to `Cc1ccc(C2=NS(=O)(=O)N(C)C(C(=O)NCc3cccs3)=C2)cc1`, the “hERG current change (%, negative = inhibition) at 10uM” value is -8.57%.

With `COc1ccc2c(c1OC)C(=O)N(c1nc(SC)n[nH]1)C2=O`, the “hERG current change (%, negative = inhibition) at 10uM” value is on record as 18.3%.

On to `CC(NCc1cc(Br)ccc1OCC(=O)NCc1ccccc1)c1ccccc1.Cl` (stereo not shown), for which the “hERG current change (%, negative = inhibition) at 10uM” value is reported as -59.6%.

Regarding `O=C(COc1ccc(Cl)cc1)N1CCN(Cc2ccc3c(c2)OCO3)CC1`, the “hERG current change (%, negative = inhibition) at 10uM” value is -52.6%.

With `CCCOc1cccc(C(=O)Nc2cccc(NC(=O)c3ccco3)c2)c1`, the “hERG current change (%, negative = inhibition) at 10uM” value was -21.8%.

Turning to `Clc1ccc(-c2c[n+](Cc3ccc(Br)cc3)c3n2CCCCC3)cc1.[Br-]`, the “hERG current change (%, negative = inhibition) at 10uM” value was -66.4%.

On to `CC(C)CN(C(=O)COC(=O)c1c2c(nc3ccccc13)CCC2)c1c(N)n(Cc2ccccc2)c(=O)[nH]c1=O`, for which the “hERG current change (%, negative = inhibition) at 10uM” value is listed as 4.06%.

With `O=c1cc(CO)occ1OCc1cccc(F)c1`, the “hERG current change (%, negative = inhibition) at 10uM” value is -9.93%.

Regarding `O=[N+]([O-])c1cccc(-c2ccc(SCc3ccccn3)nn2)c1`, the “hERG current change (%, negative = inhibition) at 10uM” value is -6.25%.

As for `CC(C)CN(C(=O)CCC(=O)OCc1ccc(Cl)cc1Cl)c1c(N)n(CC(C)C)c(=O)[nH]c1=O`, the “hERG current change (%, negative = inhibition) at 10uM” value was -47.3%.

As to `COCCNC(=O)c1cccc(OC2CCN(Cc3cccc(SC)c3)CC2)c1`, the “hERG current change (%, negative = inhibition) at 10uM” value is given as -35.2%.

Turning to `CCOC(=O)N1CCN(CC(=O)Nc2c(C(=O)OC)[nH]c3ccccc23)CC1`, the “hERG current change (%, negative = inhibition) at 10uM” value is on record as -10.2%.

For the compound `Cc1ccc(C)c(N2CCN(CCCNC(=O)Cn3cccc3C(=O)c3ccccc3C)CC2)c1`, the “hERG current change (%, negative = inhibition) at 10uM” value was -74%.

For the compound `CC1CCCCC1NC(=O)CSc1nc2ccccc2c(=O)n1Cc1ccco1` (stereo not shown), the “hERG current change (%, negative = inhibition) at 10uM” value is recorded as 13%.

Take `Cc1ccc(NC(=O)CN(C)C(=O)CSc2nc3ccccc3c(=O)n2Cc2ccco2)cc1`: the “hERG current change (%, negative = inhibition) at 10uM” value is -71.1%.

For `O=[N+]([O-])c1ccc(Oc2cnc3ccccc3n2)cc1`, the “hERG current change (%, negative = inhibition) at 10uM” value was 7.44%.

On to `COc1cc(OC)c(C2Nc3cccc4cccc(c34)N2)c(OC)c1`, for which the “hERG current change (%, negative = inhibition) at 10uM” value is 6.67%.

In the case of `COc1cccc(-n2c(CN3CCN(c4ccccc4)CC3)nc3ccc([N+](=O)[O-])cc3c2=O)c1`, the “hERG current change (%, negative = inhibition) at 10uM” value was -8.34%.

For the compound `CC(C)C[C@H](NC(=O)NCCC1=CCCCC1)C(=O)O`, the “hERG current change (%, negative = inhibition) at 10uM” value is reported as -4.82%.

As to `CC1CCCCN1S(=O)(=O)c1ccc2[nH]c(=O)cc(C(=O)NCCCN3CCCCCC3)c2c1` (stereo not shown), the “hERG current change (%, negative = inhibition) at 10uM” value is given as 17%.

Consider `Cc1c(CCOC(=O)C2C3CC4CC(C3)CC2C4)sc[n+]1CC(=O)c1ccc(Br)cc1.[Br-]` (stereo not shown), for which the “hERG current change (%, negative = inhibition) at 10uM” value is recorded as -31.4%.

In the case of `COc1ccc(OCC(O)CNCCNc2nccc(C(F)(F)F)n2)cc1` (stereo not shown), the “hERG current change (%, negative = inhibition) at 10uM” value is -23.3%.

Turning to `CC(C)C1CC(c2csc(N)n2)CCO1` (stereo not shown), the “hERG current change (%, negative = inhibition) at 10uM” value was 18.8%.

On to `CCCNC(=O)Cn1sc2nc(C)cc(C)c2c1=O`, for which the “hERG current change (%, negative = inhibition) at 10uM” value was -6.1%.

Take `Cc1cccc(-c2cc(C(=O)Nc3cccnc3)c3ccccc3n2)c1`: the “hERG current change (%, negative = inhibition) at 10uM” value worked out at -21.2%.

Turning to `CCN(CC)C(=O)CSC1=Nc2ccccc2C2=NC(c3ccccc3)C(=O)N12` (stereo not shown), the “hERG current change (%, negative = inhibition) at 10uM” value is -46.4%.

Turning to `Cc1c(C(=O)N(Cc2ccccc2)Cc2cccs2)cnn1-c1ccc(Cl)cc1`, the “hERG current change (%, negative = inhibition) at 10uM” value was -3.32%.

Turning to `CCN1CCN(Cc2ccc(NC(=O)Nc3ccc(SC)cc3)cc2)CC1`, the “hERG current change (%, negative = inhibition) at 10uM” value came out at -44.5%.

With `Cc1cccc(C(=O)NNS(=O)(=O)c2ccccc2[N+](=O)[O-])c1`, the “hERG current change (%, negative = inhibition) at 10uM” value is recorded as 1.16%.

As to `COC(=O)c1ccccc1NC(=S)N(Cc1ccc2c(c1)OCO2)Cc1cc2ccc(OC)cc2[nH]c1=O`, the “hERG current change (%, negative = inhibition) at 10uM” value was -13.6%.

Consider `COc1ccc(CCN(C)C2CCCN(S(=O)(=O)c3ccccc3F)C2)cc1OC` (stereo not shown), for which the “hERG current change (%, negative = inhibition) at 10uM” value is reported as -64.3%.

For `CN1CCC(=NNC(=O)CN(c2ccc(Oc3ccccc3)cc2)S(C)(=O)=O)CC1`, the “hERG current change (%, negative = inhibition) at 10uM” value is reported as 9.51%.

As for `CCC1CCCCN1CCCNC(=O)c1cn(C)c2ccc(S(=O)(=O)N3CCOCC3)cc2c1=O` (stereo not shown), the “hERG current change (%, negative = inhibition) at 10uM” value was 21.3%.

Take `Cc1cc(C)c(C(=O)COC(=O)c2cc([N+](=O)[O-])ccc2N2CCOCC2)cc1C`: the “hERG current change (%, negative = inhibition) at 10uM” value is reported as -4.07%.

`O=C(O)c1cccnc1SCC(=O)N1CCCc2ccccc21`: the “hERG current change (%, negative = inhibition) at 10uM” value is 14.6%.

On to `O=C(NC(=O)c1csnn1)Nc1ccccc1Cl`, for which the “hERG current change (%, negative = inhibition) at 10uM” value came out at 9.03%.

Regarding `COc1ccc(-c2cn[nH]c2-c2ccc(OC)cc2)cc1`, the “hERG current change (%, negative = inhibition) at 10uM” value turned out to be 8.51%.

On to `COC(=O)c1ccc2c(=O)n(Cc3ccc4c(c3)OCO4)c(=S)[nH]c2c1`, for which the “hERG current change (%, negative = inhibition) at 10uM” value is 16.3%.

As for `C/C(=N\Nc1cccc(C(=O)O)c1)c1cc2ccccc2o1`, the “hERG current change (%, negative = inhibition) at 10uM” value stood at 9.54%.

Turning to `CCOC(=O)Nc1cc(C)ccc1OC`, the “hERG current change (%, negative = inhibition) at 10uM” value was 11.2%.

In the case of `O=C(NCc1ccccn1)C1CCN(S(=O)(=O)N2CCCC2)CC1`, the “hERG current change (%, negative = inhibition) at 10uM” value is -8.11%.

As for `CN(C)CCP(=O)(c1ccccc1)c1ccccc1`, the “hERG current change (%, negative = inhibition) at 10uM” value is listed as 13.4%.

For the compound `O=C(CC1Oc2ccccc2NC1=O)NCCc1ccccc1` (stereo not shown), the “hERG current change (%, negative = inhibition) at 10uM” value came to -4.18%.

As to `O=C(Cn1nnc(-c2ccccc2)n1)c1ccccc1`, the “hERG current change (%, negative = inhibition) at 10uM” value is given as 7.22%.

For the compound `Cc1nc2ncccn2c1-c1csc(Nc2ccccc2)n1`, the “hERG current change (%, negative = inhibition) at 10uM” value is -54.7%.

Take `COc1ccc(CCNC(=O)c2ccc(Cl)c(S(=O)(=O)N3CCCC3)c2)cc1`: the “hERG current change (%, negative = inhibition) at 10uM” value is -56.6%.

Turning to `C=CCOc1ccccc1CN1CCC(C(=O)Nc2cccc(-c3ccn[nH]3)c2)CC1`, the “hERG current change (%, negative = inhibition) at 10uM” value is given as -33.9%.

On to `CC(NS(=O)(=O)c1ccc(Br)cc1)C(c1cccs1)N1CCN(C)CC1` (stereo not shown), for which the “hERG current change (%, negative = inhibition) at 10uM” value is on record as -53.2%.

Consider `CCSC(C)CC1C/C(=N/O)c2c(C)noc2C1` (stereo not shown), for which the “hERG current change (%, negative = inhibition) at 10uM” value is -63.4%.

`Cc1cc(C)cc(OCC(=O)Nc2ccc(N3CCN(C(=O)c4ccco4)CC3)cc2)c1`: the “hERG current change (%, negative = inhibition) at 10uM” value was -45.8%.

As to `COc1ccc(Cl)cc1NC(=O)CN(C)Cc1ccc(OC)c(OC)c1`, the “hERG current change (%, negative = inhibition) at 10uM” value turned out to be -9.72%.

Regarding `O=C(c1ccc(F)cc1)N1CCN(c2ccc(N3CCOCC3)nn2)CC1`, the “hERG current change (%, negative = inhibition) at 10uM” value is -12%.

For `O=C(Nc1nnc(-c2ccco2)s1)c1ccccc1`, the “hERG current change (%, negative = inhibition) at 10uM” value came to 8.26%.

Turning to `CCO[C@@H]1OC(C(=O)N2CCN(Cc3ccc4c(c3)OCO4)CC2)=C[C@H](C2CCCCC2)[C@H]1CCCO`, the “hERG current change (%, negative = inhibition) at 10uM” value amounted to -17.8%.

These data come from article PMC4336329 (PLoS ONE, 2015).
